This is part of a sample that, as a whole, favours compounds with a hit. Of some 79,000 tested, about 15% had one in any assay. Calls of active or inactive are those of the source. Cut-off read from the data, not from the text of the source: active = growth inhibition above about 70%; inactive = the rest.
test: NCI Yeast Anticancer Drug Screen. Data for the cln2 rad14 strain (AID 165);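 note: 0% = growth equal to vehicle treated cultures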; settings: S. cerevisiae cln2 rad14 strain, at 50.0 µM, active compounds read high
Outline: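 Compounds are applied to the cln2 rad14 yeast strain, and growth is then compared with that of vehicle-treated cultures to give inhibition.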

SMILES	growth inhibition
COc1cc(C(=O)N/N=C/c2cccc([N+](=O)[O-])c2)cc(OC)c1OC	24.4% (inactive)
COC(=O)c1ccccc1Br	-22.1% (inactive)
c1ccc(/C(=N\N=C(/c2ccccc2)c2cccs2)c2cccs2)cc1	-2.8% (inactive)
Cc1cc(NC(=O)CSCC(=O)O)no1	7.8% (inactive)
CC(=O)c1ccc(C)c(N)c1	-0.6% (inactive)
O=C(O)c1cccc([N+](=O)[O-])c1O	-0.7% (inactive)
CC1OC(Oc2c(-c3ccc(O)c(O)c3)oc3cc(O)cc(O)c3c2=O)C(O)C(O)C1O (stereo not drawn)	8.6% (inactive)
N#CC1(Nc2ccc3c4c(cccc24)CC3)CCCCC1	16% (inactive)
Nc1ccc(C(=O)c2ccc(N)c(Br)c2)cc1Br	-77.9% (inactive)
CC(=O)Oc1ccc(Br)cc1C(=O)O	-26.9% (inactive)
O=C(NN=C1CCCCC1)C(=O)NN=C1CCCCC1	-20.7% (inactive)
Nc1ncnc2c1nc(N)n2C1OC(CO)C(O)C1O (stereo not drawn)	-23.4% (inactive)
N#CCCc1ccc(O)cc1	1.55% (inactive)
CCCCOC(OCCCC)c1ccccc1	-18.6% (inactive)
CCCNC(=O)c1ccc(S(N)(=O)=O)cc1	-4.55% (inactive)
CCCCCCCO	2.25% (inactive)
COc1ccccc1NC(=O)c1cc2cc(Br)ccc2cc1O	41.6% (inactive)
COc1cc(C(=O)NC(=S)Nc2ccc3ccccc3c2)cc(OC)c1OC	-6.15% (inactive)
OCC(O)C(O)C(O)C(O)/C=N/O (stereo not drawn)	-6.7% (inactive)
O=[N+]([O-])c1ccc(-c2noc(-c3cccs3)n2)cc1	15% (inactive)

SMILES	growth inhibition
CC1CCCC(CC(N)=O)CC1 (stereo not drawn)	1.3% (inactive)
COc1cc(OC)c2ccc(=O)oc2c1	6.75% (inactive)
N=c1c(C(=O)OCc2ccccc2)ncc(CCl)n1O	22.9% (inactive)
Cc1cc2nc(CO)[nH]c2cc1C	7.55% (inactive)
CC(CN1CCCCC1)NC(=O)c1scnc1-c1ccccc1 (stereo not drawn)	-2.5% (inactive)
COc1ncnc2c1cnn2C	-35.1% (inactive)
O/N=C/c1ccc(O)cc1O	-29.9% (inactive)
O=c1[nH]nc(SC2CCCCC2)c(=O)[nH]1	-5.4% (inactive)
CCCCCCCCOC(=O)c1ccccn1	-59% (inactive)
CN(C)c1nc2c([nH]1)c(=O)n(C)c(=O)n2C	5.2% (inactive)
COC(=O)c1ccc(NC(=O)CCl)cc1	49% (inactive)
OCCN(CCO)C(=S)S	-1.8% (inactive)
CC(=O)Nc1cccc(NC(C)=O)n1	-5% (inactive)
COc1cc(C2c3cc4c(cc3C3OC(=O)C2C3CO)OCO4)cc(OC)c1OC (stereo not drawn)	6.25% (inactive)
COc1cc(/C=C(\C#N)C(=O)c2ccccc2)ccc1OCc1ccccc1	1.25% (inactive)
COCCOC(=O)c1ccc(C(C)C)cc1	-9.35% (inactive)
Cc1cc(O)ccc1O	-5.05% (inactive)
NC(N)=Nc1cc2ccccc2c2ccccc12	-14% (inactive)
O=C(/C=C\c1ccc(O)cc1)c1ccccc1	8.6% (inactive)

test: NCI Yeast Anticancer Drug Screen. Data for the bub3 strain (AID 167); settings: S. cerevisiae bub3 mutant strain, at 50.0 µM, active compounds read high
Outline: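 In this screen, a yeast mutant lacking normal mitotic checkpoint function is challenged with compound. Relative growth versus vehicle gives the inhibition value.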

SMILES	growth inhibition
COc1cc(C(=O)N/N=C/c2cccc([N+](=O)[O-])c2)cc(OC)c1OC	-39.2% (inactive)
COC(=O)c1ccccc1Br	-3.75% (inactive)
c1ccc(/C(=N\N=C(/c2ccccc2)c2cccs2)c2cccs2)cc1	23.6% (inactive)
Cc1cc(NC(=O)CSCC(=O)O)no1	-7.8% (inactive)
CC(=O)c1ccc(C)c(N)c1	-2.15% (inactive)
O=C(O)c1cccc([N+](=O)[O-])c1O	-0.8% (inactive)
CC1OC(Oc2c(-c3ccc(O)c(O)c3)oc3cc(O)cc(O)c3c2=O)C(O)C(O)C1O (stereo not drawn)	20.9% (inactive)
N#CC1(Nc2ccc3c4c(cccc24)CC3)CCCCC1	26.2% (inactive)
Nc1ccc(C(=O)c2ccc(N)c(Br)c2)cc1Br	43.3% (inactive)
CC(=O)Oc1ccc(Br)cc1C(=O)O	-10.6% (inactive)
O=C(NN=C1CCCCC1)C(=O)NN=C1CCCCC1	10% (inactive)
Nc1ncnc2c1nc(N)n2C1OC(CO)C(O)C1O (stereo not drawn)	15.3% (inactive)
N#CCCc1ccc(O)cc1	-17.9% (inactive)
CCCCOC(OCCCC)c1ccccc1	-1.8% (inactive)
CCCNC(=O)c1ccc(S(N)(=O)=O)cc1	2.55% (inactive)
CCCCCCCO	-14.7% (inactive)
COc1ccccc1NC(=O)c1cc2cc(Br)ccc2cc1O	49% (inactive)
COc1cc(C(=O)NC(=S)Nc2ccc3ccccc3c2)cc(OC)c1OC	-3.4% (inactive)
OCC(O)C(O)C(O)C(O)/C=N/O (stereo not drawn)	-1.1% (inactive)
O=[N+]([O-])c1ccc(-c2noc(-c3cccs3)n2)cc1	10.7% (inactive)

SMILES	growth inhibition
CC1CCCC(CC(N)=O)CC1 (stereo not drawn)	0.7% (inactive)
COc1cc(OC)c2ccc(=O)oc2c1	38.5% (inactive)
N=c1c(C(=O)OCc2ccccc2)ncc(CCl)n1O	73.2% (active)
Cc1cc2nc(CO)[nH]c2cc1C	-5.65% (inactive)
CC(CN1CCCCC1)NC(=O)c1scnc1-c1ccccc1 (stereo not drawn)	-1.55% (inactive)
COc1ncnc2c1cnn2C	-3.85% (inactive)
O/N=C/c1ccc(O)cc1O	17.9% (inactive)
O=c1[nH]nc(SC2CCCCC2)c(=O)[nH]1	4.85% (inactive)
CCCCCCCCOC(=O)c1ccccn1	16.6% (inactive)
CN(C)c1nc2c([nH]1)c(=O)n(C)c(=O)n2C	-10.1% (inactive)
COC(=O)c1ccc(NC(=O)CCl)cc1	32.7% (inactive)
OCCN(CCO)C(=S)S	4.95% (inactive)
CC(=O)Nc1cccc(NC(C)=O)n1	7.8% (inactive)
COc1cc(C2c3cc4c(cc3C3OC(=O)C2C3CO)OCO4)cc(OC)c1OC (stereo not drawn)	-19.5% (inactive)
COc1cc(/C=C(\C#N)C(=O)c2ccccc2)ccc1OCc1ccccc1	-26.7% (inactive)
COCCOC(=O)c1ccc(C(C)C)cc1	2.75% (inactive)
Cc1cc(O)ccc1O	3.5% (inactive)
NC(N)=Nc1cc2ccccc2c2ccccc12	-3% (inactive)
O=C(/C=C\c1ccc(O)cc1)c1ccccc1	29.6% (inactive)

— PubChem BioAssay (NCI)
